According to PubChem BioAssay (NCI):
This is part of a sample that, as a whole, favours compounds with a hit. Of some 83,000 tested, about 20% had one in any assay.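 The test compound was applied at a single concentration to cells in 96-well plates for 48 hours, and percent growth was recorded.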 Calls of active or inactive are those of the source. How the source made its calls: active means growth percent below 10; inactive means the rest.

Assays:
Experiment in all cases: NCI-60 one-dose screen, 48 h (100 = growth as untreated, 0 = no growth, -100 = all killed)
Settings in all cases: 10 µM unless noted
[1] = test system: SR leukemia
[2] = test system: RPMI-8226 leukemia
[3] = test system: OVCAR-8 ovarian
[4] = test system: OVCAR-5 ovarian
[5] = test system: OVCAR-4 ovarian
[6] = test system: SK-OV-3 ovarian
[7] = test system: IGROV1 ovarian
[8] = test system: OVCAR-3 ovarian
[9] = test system: HS 578T breast
[10] = test system: NCI/ADR-RES ovarian

Measured: growth

CCCCCCCCCCCCCCCCNC(=O)Nc1ccc2ccccc2c1
inactive: [1] 95.6% | [2] 102% | [3] 104% | [4] 111% | [5] 113% | [6] 101% | [7] 101% | [8] 116% | [9] 107% | [10] 110%

CC(=O)N1N=C(c2ccc(Cl)cc2)CC1c1c(C)nn(-c2ccccc2)c1N(C)Cc1ccccc1 (stereo not given)
inactive: [1] 72.4% | [2] 46.8% | [3] 80.9% | [4] 97.9% | [5] 80% | [6] 70.6% | [7] 63.7% | [8] 81.9% | [10] 64.1%

c1ccc(-c2n(Cc3ccc4ccccc4c3)cc[n+]2Cc2ccc3ccccc3c2)cc1
active: [1] -42.2% | [2] -37% | [3] -72.4% | [4] -35.9% | [5] -28.1% | [6] -6.1% | [7] -67.8% | [8] -89.8%
inactive: [10] 82.2%

CCCCCN(CCCCC)CCCNc1c2c(nc3ccc(Cl)cc13)CCCC2
active: [1] 0.527% | [2] 4.62%
inactive: [3] 37.5% | [4] 41.2% | [5] 17.6% | [6] 66.6% | [7] 17.5% | [8] 58.1% | [10] 48.9%

O=C(CNC(=O)c1cccc2ccccc12)Nc1ccccc1Oc1ccc(O)cc1
active: [8] -6.31% [5 µM]
inactive: [1] 30.4% [5 µM] | [2] 24.2% [5 µM] | [3] 28.4% [5 µM] | [4] 40.3% [5 µM] | [5] 70.4% [5 µM] | [6] 28.9% [5 µM] | [7] 38% [5 µM] | [10] 23.5% [5 µM]

O=C(/C=C/c1cccc(Nc2ccnc3cc(Cl)ccc23)c1)c1ccc(Cl)cc1
inactive: [3] 45.1% | [4] 60.4% | [5] 45.6% | [6] 76.7% | [7] 40.7% | [8] 56.8% | [10] 38.1%
active: [1] -9.97% | [2] -9.58%

O=C(N/N=C/c1cccc(O)c1)c1ccc(C(F)(F)F)nc1Nc1cccc(C(F)(F)F)c1
active: [1] -38.7% | [2] -37.2% | [8] -12.2%
inactive: [3] 18.1% | [4] 34.3% | [5] 10.5% | [6] 24.6% | [7] 15% | [10] 13.6%

O=C(CNC(=O)c1cccc2ccccc12)Nc1ccccc1Cc1ccccc1
inactive: [1] 18.8% [5 µM] | [2] 39.1% [5 µM] | [3] 37.6% [5 µM] | [4] 66.4% [5 µM] | [5] 81.2% [5 µM] | [6] 45% [5 µM] | [7] 53% [5 µM] | [8] 15.5% [5 µM] | [10] 17% [5 µM]

FC(F)(F)c1ccc(-c2cnc(-c3nn[nH]n3)nc2NC2CCCCCC2)cc1
inactive: [1] 15.1% [50 µM] | [2] 34.5% [50 µM] | [3] 42.4% [50 µM] | [4] 101% [50 µM] | [5] 60.8% [50 µM] | [6] 86.1% [50 µM] | [7] 52.7% [50 µM] | [8] 31% [50 µM] | [10] 30.8% [50 µM]

CCOc1cc(CCNS(=O)(=O)c2ccc(C)cc2)c(C(C)=O)cc1OCC
inactive: [1] 42.6% [100 µM] | [2] 40% [100 µM] | [3] 76% [100 µM] | [4] 101% [100 µM] | [5] 84.6% [100 µM] | [6] 96.7% [100 µM] | [7] 93.9% [100 µM] | [8] 71.8% [100 µM] | [10] 66.3% [100 µM]

N#Cc1c(-c2ccccc2)cc(-c2ccccc2)n(CCCCC(=O)O)c1=O
inactive: [1] 65.1% | [2] 96.2% | [3] 96% | [4] 98% | [5] 115% | [6] 136% | [7] 102% | [8] 101% | [9] 101% | [10] 80.5%

COc1ccc(C2=NN(C(C)=O)C(c3cccc(Nc4ccnc5cc(Cl)ccc45)c3)C2)cc1 (stereo not given)
active: [1] -8.23%
inactive: [2] 41% | [3] 50% | [4] 87.2% | [5] 42% | [6] 52.9% | [7] 65.7% | [8] 59.3% | [10] 43.6%

Cn1c(=O)c2[nH]c(=S)n(Cc3ccccc3)c2n(C)c1=O
inactive: [1] 91.4% | [2] 119% | [3] 111% | [4] 105% | [5] 98.9% | [6] 107% | [7] 108% | [8] 104% | [9] 101% | [10] 99.2%

Cc1n(Cc2ccc3ccccc3c2)cc[n+]1Cc1ccc2ccccc2c1
active: [1] -3.72% | [2] 2.6% | [3] 3.06% | [5] 9.29% | [7] -38.1% | [8] -1.02%
inactive: [4] 20.6% | [6] 21% | [10] 92.7%

C/C(=C\CCc1ccsc1)CC/C=C(\C)CCCN1CCSCC1
inactive: [1] 53.6% | [2] 58% | [3] 99.9% | [4] 94.8% | [5] 84.3% | [6] 93.1% | [7] 94.1% | [8] 82.3% | [9] 93.2% | [10] 84.9%

Cc1sc2nc(NCCc3cccs3)[nH]c(=O)c2c1C
inactive: [1] 72.1% | [2] 86.7% | [3] 87.4% | [4] 97.8% | [5] 95.6% | [6] 79% | [7] 101% | [8] 106% | [10] 85.2%

Cc1ccc2nc3c(n2c1)C(=O)C(=O)c1ccccc1-3
active: [1] -44.5% | [2] -51.9% | [3] -68.1% | [4] -74% | [5] -98.4% | [6] -90.9% | [7] -49.1% | [8] -82.5% | [9] -15.6% | [10] -3.7%

O=C(/C=C/c1ccc(C(F)(F)F)cc1)c1ccc(Nc2nc(NCCO)nc(NCCO)n2)cc1
inactive: [3] 21.7% | [4] 64.3% | [5] 62.3% | [6] 70.7% | [7] 72.5% | [8] 25.8% | [10] 90.1%
active: [1] -2.01% | [2] 1.43%

O=Cc1ncc(-c2ccc(C(F)(F)F)cc2)c(NC2CCCCCC2)n1
active: [1] -29.1% [100 µM] | [2] -35.1% [100 µM] | [3] -68.2% [100 µM] | [4] -91.8% [100 µM] | [5] -73.8% [100 µM] | [6] -13.7% [100 µM] | [7] -68.3% [100 µM] | [8] -94.5% [100 µM] | [10] -69.8% [100 µM]

CC(=O)Nc1cc(C(c2ccccc2)c2ccccc2)cc(C(c2ccccc2)c2ccccc2)c1C
inactive: [1] 14.3% | [2] 11.2% | [3] 73.8% | [4] 75.4% | [5] 43.8% | [6] 77% | [7] 58% | [8] 49.8% | [10] 51.8%

CCSc1nc(-c2cccs2)n2nc(-c3ccco3)cc2n1
inactive: [1] 92.7% | [2] 53.9% | [3] 99.8% | [4] 97.3% | [5] 68.9% | [6] 106% | [7] 87.5% | [8] 112% | [9] 108% | [10] 103%

COc1ccc2c(c1)[n+](=O)c(/C=C/C(=O)c1cc(OC)c(OC)c(OC)c1)c(C)n2[O-]
active: [1] -10.6% | [2] -45.8% | [3] 3.84%
inactive: [4] 84% | [5] 62.8% | [6] 102% | [7] 32.1% | [8] 19.4% | [9] 90.7% | [10] 52.8%

N#CC(C#N)C(C#N)C#N
inactive: [1] 109% | [2] 107% | [3] 97.4% | [4] 111% | [5] 98.6% | [6] 84% | [7] 112% | [8] 104% | [10] 101%

CC12CCC3C(=CCc4cc(O)ccc43)C1CCC2=O (stereo not given)
inactive: [1] 97.6% | [2] 87.8% | [3] 101% | [4] 102% | [5] 107% | [6] 115% | [7] 107% | [8] 111% | [10] 102%

COC(=O)[C@H](Cc1cn(C)cn1)NC(=O)[C@H](Cc1ccccc1)NC(=O)Nc1cc(C(F)(F)F)cc(C(F)(F)F)c1
active: [1] -39% [100 µM] | [2] -58.8% [100 µM] | [3] -87.9% [100 µM] | [4] -94% [100 µM] | [5] -87.1% [100 µM] | [6] -100% [100 µM] | [7] -56.3% [100 µM] | [8] -99.1% [100 µM] | [10] 4.87% [100 µM]

O=c1oc2c(cc1-c1ccc([N+](=O)[O-])cc1)C(O)Oc1ccccc1-2 (stereo not given)
inactive: [1] 56.2% | [2] 50.2% | [3] 94.7% | [4] 82.1% | [5] 86.4% | [6] 99.6% | [8] 111% | [9] 102% | [10] 72.2%

COc1cc(C(=O)/C=C/c2cccc(Nc3ccnc4cc(Cl)ccc34)c2)cc(OC)c1OC
inactive: [6] 20.3% | [10] 12.2%
active: [1] -18.7% | [2] -15.9% | [3] -41% | [4] -35.8% | [5] -39.5% | [7] -54% | [8] -51.4%
